Bioassay records deposited in PubChem BioAssay by National Center for Advancing Translational Sciences (NCATS).
SW480 rereplic: A quantitative high throughput screen for small molecules that induce DNA re-replication in SW480 colon adenocarcinoma cells; SW480 DNA re-replication, Hoechst DNA content imaging, 48 h; 1.8% of 340,000 active; Potency, µM (doses to about 46.1 µM), without a hit: top-dose re-replication activation, usual class: activators; further: potency means the concentration at half of the fitted maximal effect; % of control where 0% means no effect; nearly all actives have a fitted effect of over 55% in size
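Image-based DNA-content assay: after two days of treatment, nuclei were labelled with the DNA dye Hoechst and imaged, and hits were compounds raising the count of nuclei showing high fluorescence intensity.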
MCF10A rerep: A quantitative high throughput screen for small molecules that induce DNA re-replication in MCF 10a normal breast cells; MCF 10A DNA re-replication, Hoechst nuclear intensity, 48 h; Potency, µM (top dose mostly 46.1 µM), inactives show at the highest dose activity, positive = re-replication, most hits filed as activators; 2.9% of 350,000 active; AID 624296, 2012; further: potency means the concentration at half of the fitted maximal effect; % of control where 0% means no effect; nearly all actives have a fitted effect of over 50% in size
D3 ag: qHTS of D3 Dopamine Receptor Agonist: qHTS | D(3) dopamine receptor (Homo sapiens), P35462 | D3R DiscoveRx beta-arrestin cells, luminescence, 90 min | max activation, % | 0.58% of 410,000 active | AID 652048, 2013; in the data active means max activation above about 30%; further: 0% is about no effect
Target sequence (P35462 whole entry, looked up): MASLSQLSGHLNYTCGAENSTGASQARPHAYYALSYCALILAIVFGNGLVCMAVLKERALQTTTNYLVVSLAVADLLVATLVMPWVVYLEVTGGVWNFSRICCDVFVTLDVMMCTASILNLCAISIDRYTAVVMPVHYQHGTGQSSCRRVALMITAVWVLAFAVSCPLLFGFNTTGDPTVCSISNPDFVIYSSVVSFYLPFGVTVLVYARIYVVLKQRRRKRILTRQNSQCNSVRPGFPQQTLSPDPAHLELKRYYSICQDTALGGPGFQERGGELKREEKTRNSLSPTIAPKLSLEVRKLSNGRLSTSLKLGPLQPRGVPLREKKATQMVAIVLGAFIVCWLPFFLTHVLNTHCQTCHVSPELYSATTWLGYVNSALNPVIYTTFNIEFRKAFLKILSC
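Agonist-mode cell screen: cells plated at 1500/well and incubated overnight at 37 °C, then exposed to library compounds for 90 min at 37 °C. Detection reagent was added for 30–60 min at room temperature, and luminescence was read.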
KB-3-1 tox: qHTS assay for MDR1-selective chemotherapeutics: Primary screen using the parental adenocarcinoma cell KB-3-1. KB-3-1 viability, CellTiter-Glo ATP luminescence, 72 h. Potency, µM (top dose mostly 46.1 µM), hits mostly cytotoxic. 1.4% of 400,000 active; further: potency means the concentration at half of the fitted maximal effect; on the % scale 0 is the no-effect control and ±100 the full control effect; nearly all actives have a fitted effect of over 60% in size
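Cytotoxicity measured as CellTiter-Glo luminescence after 72 h at 37 C. Compound titrations were pinned onto drug-naive KB-3-1 parental adenocarcinoma cells grown in DMEM with 10% FBS, and normalized data fitted to concentration-response curves.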
D3 antag: qHTS of D3 Dopamine Receptor Antagonist: qHTS. D(3) dopamine receptor (Homo sapiens), P35462. D3R cells, DiscoveRx beta-arrestin luminescence, antagonist mode; hits give low values. max response, negative = inhibition, %. 2.5% of 360,000 active. AID 652054, 2013; in the data active means max response below about -50%; inconclusive means no clear call, values can overlap the other calls; further: on the % scale 0 is the no-effect control and ±100 the full control effect
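Cells plated overnight at 1500 cells/well, then exposed to library compounds with dopamine controls for 90 minutes at 37 degrees C. DiscoveRx reagent added for 30–60 minutes at room temperature; luminescence read, quantitative HTS format.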
KB-V1 MDR tox: qHTS assay for MDR1-selective chemotherapeutics: Primary screen using the drug-selected MDR subline cells KB-V1; Potency, µM (doses to about 46.1 µM), usual class: cytotoxic; KB-V1 MDR cells viability, CellTiter-Glo, 72 h; 3.4% of 400,000 active; AID 1347076, 2019; further: potency means the concentration at half of the fitted maximal effect; on the % scale 0 is the no-effect control and ±100 the full control effect; nearly all actives have a fitted effect of over 60% in size
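In this primary screen, KB-V1 cells overexpressing P-gp are incubated with library compounds (lowest to highest concentration) for 72 h at 37 degrees C before a luminescent ATP viability read.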
* = called active by the depositor; i = inactive; ? = inconclusive; . = no result given. A selection: hits, their analogues and other compounds. The true share with any hit is near 8.9%. Unless noted, the call rests on the fitted dose curve; in most records, active means well fitted curve in the direction sought with a large enough effect; inconclusive means small, poorly fitted or top-dose-only effect, or another doubt; inactive means no such curve, though single readings can be large; an effect the other way counts as inactive or inconclusive.

SMILES	SW480 rereplic	MCF10A rerep	D3 ag	KB-3-1 tox	D3 antag	KB-V1 MDR tox
COc1ccc(Br)cc1/C=N/NC(=O)c1ccco1	10.2%	-2.2%	-14.0	i	-0.3	i
Cc1ccc2nc(N3CCN(Cc4nnnn4Cc4ccccc4)CC3)c(C#N)cc2c1	-2.2%	?	-0.1	i	-73.7*	?
COc1ccc(N2CCN(C(CNC(=O)C(=O)NCCCN(C)C)c3cccnc3)CC2)cc1 (centres undefined)	.	.	4.1	i	.	i
COc1ccc(/C=C2\CCCC3C2=NC(=S)NC3c2ccc(OC)cc2)cc1 (centres undefined)	18.4µM*	7.31µM*	-10.3	i	-15.3	i
CCCCCCCCCCCCCCCCCC(=O)[O][Al]	.	.	-7.9	.	.	.
COc1cccc(NS(=O)(=O)c2ccc(S(=O)(=O)N3CCOCC3)cc2)c1	-4.2%	5.6%	39.9*	?	14.1	i
Cn1nc(N)c2ncc(-c3ccc(Cl)cc3)nc21	.	.	-1.1	i	17.4	7.31µM*
CSc1ccc2c(c1)C(N1CCN(C)CC1)Cc1ccc(F)cc1S2 (centres undefined)	?	?	-18.3	i	-95.3*	i
Cc1ccc(C(=O)CSc2nnc(-c3ccco3)n2Cc2ccccc2)cc1	2.3%	13.1%	7.9	20.6µM*	-2.6	?
O=C(Nc1ncccn1)c1ccc([N+](=O)[O-])o1	?	9.2µM*	3.7	?	-8.4	i
COC(=O)c1ccc(CN(c2ccc(C(=O)O)c(O)c2)S(=O)(=O)c2ccc(Cl)c([N+](=O)[O-])c2)cc1	-0.8%	3.66µM*	-2.1	i	-23.2	i
O=C(CSc1nnnn1-c1ccc(C(=O)O)cc1)NC1CC1	5.5%	7.0%	5.0	i	0.1	i
CN(C(=O)c1cccc(NC(=O)Cc2ccc(NC(=O)C3CCN(C(=O)C4CCC4)CC3)cc2)c1)C1CCC1	-70.7%	?	10.5	i	12.3	i
CCOc1cccc2cc(-c3nc(-c4ccccc4C)no3)c(=O)oc12	.	.	10.1	.	.	.
COc1cccc(CNC(=O)c2sc3nc(C)cc(C)c3c2-n2cccc2)c1OC	.	.	-5.7	i	.	?
CN(C)CCOCCOc1ccc(Cl)cc1C(C)(C)C	?	12.4%	-12.2	i	?	?
CCOC(=O)c1nn(-c2ccc(Br)cc2)cc1C(=O)c1cccc2ccccc12	?	?	1.4	?	-22.4	11.6µM*
Cc1nn(-c2ccccc2)c(Cl)c1C(=O)N1CCN(c2ncnc3c2cnn3-c2ccccc2)CC1	?	?	40.7*	?	-10.4	?
Cc1cc(O)c(C(C[N+](=O)[O-])c2ccc(Cl)cc2)c(=O)o1 (centres undefined)	11.9%	-6.7%	-5.7	i	-20.1	i
O=C(Cc1nc2ccccc2[nH]c1=O)c1ccccc1	28.7%	20.6µM*	0.5	?	13.9	i
O=C1Nc2cc(Cl)ccc2Oc2cc(Oc3ccccc3)ccc21	.	.	-12.2	i	.	?
Cc1ccccc1C(=O)NC1CC2CCCC(C1)N2Cc1ccccc1Cl (centres undefined)	.	.	-0.6	i	?	i
Cc1ccc(N2CCN(C(=O)CCc3c(C)nc4ncnn4c3C)CC2)c(C)c1	.	.	-6.1	i	.	?
Fc1ccc(Nc2nc(NCc3ccccc3)nc3ccsc23)cc1	.	.	3.0	i	9.0	?
CCCCn1c(=O)cc(C)n(-c2ccccc2)c1=O	-4.0%	2.0%	-4.3	i	0.5	i
SMILES	SW480 rereplic	MCF10A rerep	D3 ag	KB-3-1 tox	D3 antag	KB-V1 MDR tox
CCCCNCCOCCOc1ccc(Cl)cc1Br	?	?	-23.9	i	-87.1*	?
Cc1nnc(NC(=O)CSc2nnc3scc(-c4ccc(C)c(C)c4)n23)s1	1.1%	2.6%	-0.9	i	11.3	20.6µM*
CCCOc1ccc(C2C(=O)N(C3CCC(C)CC3)CC(=O)N2Cc2cccc(OC)c2)cc1OC (centres undefined)	.	.	-2.3	.	.	.
CCn1c(SCC(=O)N/N=C/C=C/c2ccco2)nc2ccccc21	16.4µM*	20.6µM*	1.9	i	0.3	i
Cc1ccc(N2CCN(C(=O)c3c(C)oc4ncnc(N5CCCCC5)c34)CC2)c(C)c1	.	.	-13.1	i	.	i
O=C(CSc1ccccn1)Nc1nonc1[N+](=O)[O-]	2.5%	6.9%	-3.5	?	-70.3*	10.3µM*
COc1ccc(NC(=O)Cc2ccc(C)c(C)c2)cc1S(=O)(=O)N1CCCCC1	-4.7%	0.1%	5.3	?	7.2	9.2µM*
COc1ccccc1CNc1nc(NC(C)C)nc2ccsc12	.	.	3.5	?	14.2	10.3µM*
COC(=O)Nc1ccc(SCC(=O)c2cccc([N+](=O)[O-])c2)cc1	?	23.1µM*	-4.7	i	-60.3*	i
O=C(NCCN1C(=O)S/C(=C\c2cccc(Cl)c2Cl)C1=O)C1=COCCO1	?	2.59µM*	-1.2	20.6µM*	-14.4	14.6µM*
Cc1ccc2c(c1)c1c3n2CCN(CCC#N)C3CCC1 (centres undefined)	.	.	6.8	i	0.0	18.4µM*
COCc1ccc(-c2c(-c3ccsc3)oc(=O)c3cc(OC)c(OC)cc23)cc1	1.4%	3.66µM*	41.5*	?	121.4	?
S=C(NCCCN1CCOCC1)NCCCN1CCOCC1	3.0%	-2.6%	3.5	i	-17.3	i
COC(=O)c1sccc1NC(=O)c1cc2c(s1)CCCC2	19.2%	?	-3.2	i	-23.7	14.6µM*
